{"source": "PubChem BioAssay (NCATS)", "note": "Records with an inconclusive call do not appear. Entries that show only a call come without a potency. The source made the active and inactive calls. The call rests on the fitted dose curve; in most records, active means well fitted inhibition curve with a large enough effect; inconclusive means small, poorly fitted or top-dose-only effect; inactive means flat fitted curve, though single readings scatter.", "data": [{"test_system": "CRL-7250", "test": "qHTS assay to identify novel small-molecules to repurpose for Merkel cell carcinoma treatment (AID 1296009); further: nearly all actives have a fitted effect of over 60% in size", "settings": "MCC and control cell lines, CellTiter-Glo viability, 72 h; series mostly up to 92 µM", "in_short": "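Cells were incubated with compound for 72 hr at 37 degree celsius before CellTiter-Glo addition. Luminescence was normalized with no-cell wells as full cytotoxicity and DMSO as baseline.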", "values": [{"smiles": "C=C1CCC2C(C)(C)CC(=O)CC2(C)C1CCC(C)CCOC(C)=O", "note": "(stereo not given)", "Potency": "inactive"}, {"smiles": "CC1(C)CC[C@]2(C(=O)O[C@@H]3O[C@H](CO)[C@@H](O)[C@H](O)[C@H]3O)CC[C@]3(C)C(=CCC4[C@@]5(C)C[C@@H](O)[C@H](O)[C@](C)(C=O)C5CC[C@]43C)[C@@H]2[C@@H]1O", "note": "(stereo not given in full)", "Potency": "inactive"}, {"smiles": "C[C@H](C(=O)NC1CCCC1)N(C(=O)Cn1nnc(-c2ccc3c(c2)OCO3)n1)C1CCCCC1", "Potency": "inactive"}, {"smiles": "CCC(O)(C(=O)OCc1ccccc1NC(=O)CCC(=O)O)C(C)O", "note": "(stereo not given)", "Potency": "inactive"}, {"smiles": "CC(C)=CCC[C@](C)(O[C@@H]1O[C@H](CO[C@@H]2OC[C@@H](O)[C@H](O)[C@H]2O)[C@@H](O)[C@H](O)[C@H]1O)[C@H]1CC[C@]2(C)[C@@H]1[C@H](O)C[C@@H]1[C@@]3(C)CC[C@H](O[C@@H]4O[C@H](CO)[C@@H](O)[C@H](O)[C@H]4O[C@@H]4O[C@H](CO)[C@@H](O)[C@H](O)[C@H]4O)C(C)(C)[C@@H]3CC[C@]12C", "Potency": "inactive"}, {"smiles": "C=C[C@H]1[C@H](O[C@@H]2O[C@H](CO)[C@@H](O)[C@H](O)[C@H]2O)OC=C2C(=O)N3Cc4c([nH]c5ccccc5c4=O)[C@@H]3C[C@H]21", "Potency": "inactive"}, {"smiles": "CC1=C2C[C@@]3(C)[C@@H](CCC[C@@H]3C)C[C@@]2(O)OC1=O", "Potency": "inactive"}, {"smiles": "C[C@]1(O)CC[C@@H]2C(C(=O)O)=CO[C@@H](O[C@@H]3O[C@H](COC(=O)/C=C/c4ccc(O)c(O)c4)[C@@H](O)[C@H](O)[C@H]3O)[C@@H]21", "Potency": "inactive"}, {"smiles": "COc1ccc(C2(O)c3c(ccc4c3OC(C)(CCC=C(C)C)C=C4)NC(=O)C2OC)cc1", "note": "(stereo not given)", "Potency": "inactive"}, {"smiles": "COc1cc2c(cc1O)C1(Cc3ccc4c(c3C1O)OCO4)[N+](C)([O-])CC2", "note": "(stereo not given)", "Potency": "inactive"}, {"smiles": "C[C@@H]1O[C@@H](O[C@H]2[C@H](O)[C@@H](O)[C@H](OC[C@H]3O[C@@H](OC(=O)[C@]45CCC(C)(C)C[C@H]4C4=CCC6[C@@]7(C)C[C@@H](O)[C@H](O)[C@@](C)(CO)C7[C@H](O)C[C@@]6(C)[C@]4(C)CC5)[C@H](O)[C@@H](O)[C@@H]3O)O[C@@H]2CO)[C@H](O)[C@H](O)[C@H]1O", "note": "(stereo not given in full)", "outcome": "inactive [at 9.27 µM]"}, {"smiles": "CC1(C)C[C@H](O)C[C@@]2(C)[C@H]1[C@H](O)C=C1COC(=O)[C@@]12O", "Potency": "inactive"}, {"smiles": "CC(=O)OC[C@]12[C@H](OC(C)=O)[C@H](OC(=O)c3ccccc3)[C@@H]3[C@@H](OC(C)=O)[C@]1(OC3(C)C)[C@H](C)C[C@H](OC(C)=O)[C@@H]2OC(=O)c1ccccc1", "Potency": "inactive"}, {"smiles": "CC(C)(C)NS(=O)(=O)c1cncc(-c2cc(F)c3nc(N)nn3c2)c1", "Potency": "inactive"}, {"smiles": "C=C1CC[C@@H]2[C@@](C)(CO[C@@H]3O[C@H](CO)C(O)[C@H](O)C3O)[C@H](O)CC[C@@]2(C)[C@@H]1CC/C(C)=C/CO", "note": "(stereo not given in full)", "outcome": "inactive [at 9.27 µM]"}, {"smiles": "CC(=O)/C=C/C1C(C)CC(O[C@@H]2O[C@H](CO)[C@@H](O)[C@H](O)[C@H]2O)CC1(C)C", "note": "(stereo not given in full)", "Potency": "inactive"}, {"smiles": "CCc1nnc(NS(=O)(=O)c2ccc(NC(=S)NC(=O)/C=C/c3ccc(F)cc3)cc2)s1", "Potency": "inactive"}, {"smiles": "CC(=O)O[C@]1(C(C)=O)CC[C@H]2[C@@H]3CCC4=CC(=O)CCC4=C3[C@@H](c3ccc(N(C)C)cc3)C[C@@]21C", "Potency": "inactive"}, {"smiles": "COC(=O)c1ccccc1O[C@@H]1O[C@H](CO)[C@@H](O)[C@H](O)[C@H]1O[C@@H]1O[C@@H](C)[C@H](O)[C@@H](O)[C@H]1O", "Potency": "inactive"}, {"smiles": "CC1(C)CCC2(C(=O)OC3OC(COC4OC(CO)C(O)C(O)C4O)C(O)C(O)C3O)CCC3(C)C(=CCC4C5(C)CCC(O)C(C)(C(=O)O)C5CCC43C)C2C1O", "note": "(stereo not given)", "outcome": "inactive [at 9.27 µM]"}, {"smiles": "CC(C)S(=O)(=O)N[C@H]1CCOC[C@@H]1c1ccc(-c2ccc(C#N)s2)cc1", "Potency": "inactive"}, {"smiles": "CC(NCc1ccc(OCc2cccc(F)c2)cc1)C(N)=O", "note": "(stereo not given)", "Potency": "inactive"}, {"smiles": "C[C@@H]1CC[C@]2(C(=O)O[C@@H]3O[C@H](CO)[C@@H](O)[C@H](O)[C@H]3O)CC[C@]3(C)C(=CCC4[C@@]5(C)C[C@@H](O)[C@H](O)C(C)(C)C5CC[C@]43C)C2[C@]1(C)O", "note": "(stereo not given in full)", "Potency": "inactive"}, {"smiles": "C=CC/C=C\\C/C=C\\CCCCCCCc1cccc(O)c1C(=O)O", "Potency": "inactive"}, {"smiles": "C=C1CCC2C(C)(C(=O)O)CCCC2(C)C1CCC1=CCOC1=O", "note": "(stereo not given)", "Potency": "inactive"}, {"smiles": "CCCCc1ccc(NS(=O)(=O)c2ccc(F)cc2)cc1", "Potency": "inactive"}, {"smiles": "COc1cc(/C=C/C(=O)O[C@H]2[C@H](O)[C@@H](CO)O[C@@]2(CO)O[C@H]2O[C@H](CO)[C@@H](O)[C@H](O)[C@H]2O)cc(OC)c1O", "Potency": "inactive"}, {"smiles": "C[C@@H]1O[C@@H](O[C@H]2[C@H](O[C@H]3CC[C@@]4(C)C(CC[C@]5(C)C4CC=C4[C@@H]6CC(C)(C)CC[C@]6(C(=O)O[C@@H]6OC[C@H](O)[C@H](O)[C@H]6O[C@@H]6O[C@@H](C)[C@H](O[C@@H]7O[C@H](CO)[C@@H](O)[C@H](O)[C@H]7O)[C@H](O)[C@H]6O)[C@H](O)C[C@]45C)C3(C)C)O[C@H](CO)[C@@H](O[C@@H]3OC[C@@H](O)[C@H](O)[C@H]3O)[C@@H]2O)[C@H](O)[C@H](O)[C@H]1O", "note": "(stereo not given in full)", "outcome": "inactive [at 9.27 µM]"}, {"smiles": "COc1cc2c(cc1O)CC(O)(CO)C(CO)C2c1ccc(OC2OC(CO)C(O)C(O)C2O)c(OC)c1", "note": "(stereo not given)", "Potency": "inactive"}, {"smiles": "O=c1c2cccnc2n(-c2cccc([N+](=O)[O-])c2)c(=O)n1Cc1ccncc1", "Potency": "inactive"}, {"smiles": "COC(=O)C1=CO[C@@H](O[C@@H]2O[C@H](CO)[C@@H](O)[C@H](O)[C@H]2O)[C@H]2[C@@H]1CC(OC)O[C@@H]2C", "note": "(stereo not given in full)", "Potency": "inactive"}, {"smiles": "CC1(C)CC2C3=CCC4C5(C)CCC(OC6OC(CO)C(O)C(OC7OC(CO)C(O)C(OC8OC(CO)C(O)C(OC9OC(COC%10OC(CO)C(O)C(O)C%10O)C(O)C(O)C9O)C8O)C7O)C6O)C(C)(C)C5CCC4(C)C3(C)CCC2(C(=O)O)CC1O", "note": "(stereo not given)", "outcome": "inactive [at 9.27 µM]"}, {"smiles": "CC(=O)O[C@@H]1C(=O)C(C)=C(CCC(C)CC(=O)O)[C@@]2(C)CCCC(C)(C)C12", "note": "(stereo not given in full)", "Potency": "inactive"}, {"smiles": "C[C@H](N)C(=O)N[C@@H](Cc1ccc(O)cc1)C(=O)N1CCC[C@H]1C(=O)NCC(=O)N[C@@H](CCCCN)C(=O)N[C@@H](Cc1ccccc1)C(N)=O", "outcome": "inactive [at 9.27 µM]"}, {"smiles": "CC12CC34C=CC(=O)C(C)(CCC(=O)O)C3C(CC1C4)O2", "note": "(stereo not given)", "Potency": "inactive"}, {"smiles": "CC12CCC3c4ccc(O)cc4CCC3C1CCC2OC1OC(C(=O)O)C(O)C(O)C1O", "note": "(stereo not given)", "Potency": "inactive"}, {"smiles": "COc1cc(CC2COC(c3ccc(OC4OC(CO)C(O)C(O)C4O)c(OC)c3)C2CO)ccc1O", "note": "(stereo not given)", "Potency": "inactive"}, {"smiles": "COc1ccc(CNCc2cccc3ccccc23)cc1", "Potency": "inactive"}, {"smiles": "COC(=O)C(C)C1CCC2(C)C(=O)C=CC(C)(O)C2C1O", "note": "(stereo not given)", "Potency": "inactive"}, {"smiles": "C[C@H]1/C=C/C=C/C=C/C=C/C=C/[C@@H](O)[C@H](C(=O)O)[C@H](O)C[C@H](O)CCC[C@H](O)C[C@H](O)C[C@H](O)[C@@H](C)C(=O)O[C@@H]1C", "Potency": "inactive"}]}]}
